± gives the standard deviation of the averaged measurements. Over roughly 33,000 sequences, “E-score (rank enrichment, -0.5 to 0.5)” has its median near -0.0075; the highest 2% begin near 0.23. Many of the other results were omitted from the sample, so the highest values are more common in it than they were.
Test system: WT Max(13-93) synthetic (M65Nle)
Test: PBM 8-mer E-score (E-score (rank enrichment, -0.5 to 0.5)); higher = stronger preferential binding
Procedure: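 Protein binding microarray (universal PBM chip covering all 10-mers in fixed probe flanks) with chemically synthesized human Max(13-93) bHLH-LZ analogs (not full-length Max) bearing noncanonical residues (hArg, Tha, Aib, Nle at 65) and aromatic Cys staples. Read-out per 8-mer (and its reverse complement): E-score (rank-based enrichment, -0.5 to 0.5) and Z-score of median probe intensity.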

Sequence	PBM 8-mer E-score
ATTAATGC	0.0772 ± 0.086
TAAGACAA	0.26 ± 0.04
CATGGAAC	0.0484 ± 0.039
CGTATTTA	0.285 ± 0.056
CGACCCAG	-0.168 ± 0.1
AAGTGTCG	0.0847 ± 0.052
ATGATAAG	0.17 ± 0.054
ACATGTAC	0.29 ± 0.009
GCGTTCGA	-0.0763 ± 0.0099
AGATGTAA	0.114 ± 0.043
CCAGCCCA	-0.176 ± 0.14
TACGTGGA	0.109 ± 0.08
CACAACAC	0.162 ± 0.014
TATACACA	0.0996 ± 0.085
CTGCGCAC	0.0305 ± 0.029
ATTAAACC	0.0834 ± 0.057
CATACATG	0.245 ± 0.026
GAAAGCCA	-0.0183 ± 0.048
TCGTGTAA	0.1 ± 0.05
ACACGTGA	0.4747 ± 0.0033
CAATGTAC	0.0304 ± 0.16
TGCCGCAA	0.106 ± 0.083
ATCATTTG	0.0683 ± 0.013
ATTTAAAG	0.0962 ± 0.044
AACGTGAT	0.268 ± 0.014

Sequence	PBM 8-mer E-score
GCAGAAGC	-0.118 ± 0.075
GTATGAAA	0.222 ± 0.033
CCGTTTCG	-0.0232 ± 0.051
CGTGAGCA	-0.0547 ± 0.079
CCTTTAGC	-0.065 ± 0.16
AACATGGA	0.106 ± 0.052
CATGCCCA	0.00676 ± 0.079
GCTGATGA	-0.087 ± 0.06
AATTAATG	0.166 ± 0.16
ATTTATAC	0.188 ± 0.078
CCCTATTC	0.0618 ± 0.016
CACACGAA	0.272 ± 0.054
CGCCCGTC	-0.106 ± 0.034
AGAATCGG	-0.25 ± 0.048
CCGTAGCC	-0.216 ± 0.071
TCGTGACA	0.0356 ± 0.012
CTATGTAA	-0.0284 ± 0.05
AATGGGAA	0.0482 ± 0.059
CTTGCCAA	0.0438 ± 0.04
ATCTCAAA	-0.0195 ± 0.13
AATGCATG	0.257 ± 0.054
CTCGATAA	-0.0814 ± 0.087
CCAAGGCG	-0.191 ± 0.077
AATGCGAA	0.03 ± 0.03
GAGGATGC	-0.0499 ± 0.029

Sequence	PBM 8-mer E-score
GTCGGAGA	-0.0989 ± 0.0099
TGATATAA	0.155 ± 0.021
AACAGACA	0.184 ± 0.011
AACCAGCA	-0.0798 ± 0.12
AGATAATG	0.241 ± 0.012
AAGTTAAT	0.234 ± 0.036
CCCTAAGC	-0.152 ± 0.068
AGAGCACA	-0.0234 ± 0.086
GTTTTAAA	0.0916 ± 0.047
CATTCGCG	0.0727 ± 0.022
CCAGGACC	-0.162 ± 0.086
CACGTGCC	0.472 ± 0.0067
AGATTTAC	0.119 ± 0.041
ATAAGTTA	0.258 ± 0.062
AATAATGG	0.044 ± 0.046
AGATAACG	0.256 ± 0.041
AACACAGG	-0.0563 ± 0.091
TAAGTTGA	0.0328 ± 0.044
ATCACGTA	0.174 ± 0.1
CCTGTGCG	-0.0525 ± 0.063
CATGCATG	0.261 ± 0.073
AATTATAC	0.1451 ± 0.00023
ATAAATTA	0.324 ± 0.038
ATGCCACA	0.00378 ± 0.092
ACGCATGC	0.281 ± 0.04

Sequence	PBM 8-mer E-score
ACATGTCA	0.204 ± 0.057
ACCATATC	0.0455 ± 0.019
AAATATAT	0.248 ± 0.032
ATACGCTC	0.0772 ± 0.0077
CTGTGTTA	0.0459 ± 0.023
CACGCGTC	0.266 ± 0.016
GTTAAGTA	0.0433 ± 0.015
CTGCGAAC	-0.0246 ± 0.099
TAATCGAA	0.0693 ± 0.0042
CCCATGGG	-0.0583 ± 0.12
CCCGGAAG	-0.252 ± 0.034
TACATGTA	0.308 ± 0.042
CGTGTATC	0.149 ± 0.028
AGAAGAAA	-0.0012 ± 0.042
AACATACC	0.0333 ± 0.06
ACGTGTAC	0.354 ± 0.014
ATATAAAC	0.249 ± 0.1
CTTTCCAC	0.196 ± 0.17
TAAGAACA	0.243 ± 0.099
CCCAGTTA	-0.0517 ± 0.012
AAGTGGTG	-0.0214 ± 0.11
CCTTCGAA	0.0583 ± 0.015
CAATAACG	0.0031 ± 0.057
CACGTATG	0.0325 ± 0.16
CCGCCCCC	-0.124 ± 0.051

Sequence	PBM 8-mer E-score
CTGTTATA	0.055 ± 0.085
CACAACAA	0.17 ± 0.053
AATGATAG	0.166 ± 0.08
GGGCATGA	-0.0171 ± 0.012
GCGTGGCC	0.0675 ± 0.016
CACGAGTA	0.237 ± 0.0057
GATATCCC	-0.108 ± 0.023
ATACATTC	0.285 ± 0.006
AGCACGCA	-5e-06 ± 0.0011
AGATGGTG	0.00749 ± 0.089
CCATGTAG	0.14 ± 0.045
GAATGTTA	0.158 ± 0.079
CTAAGTTA	-0.011 ± 0.089
TGTACGAA	0.0875 ± 0.095
CGTTTTGA	-0.0368 ± 0.12
GTAATGTA	0.0754 ± 0.18
CTATTCAC	-0.0152 ± 0.017
TCTAATAA	0.272 ± 0.069
ACAATACC	0.249 ± 0.069
GCAGAAAC	0.0456 ± 0.087
AAATGCGA	-0.0159 ± 0.018
CCATGGTC	0.0328 ± 0.1
ACCACGTG	0.4956 ± 0.0014
ACTTGGTC	0.0597 ± 0.089
AAGCATAC	0.105 ± 0.023

Sequence	PBM 8-mer E-score
GTGATTTA	0.27 ± 0.0069
ACACTTAT	0.0681 ± 0.02
GTGTGTAA	0.0936 ± 0.013
CATCATGA	0.0797 ± 0.1
TATGACGA	0.0259 ± 0.072
ATAACAAG	0.223 ± 0.0096
CCAGCATA	0.0104 ± 0.015
GATTAGAA	0.131 ± 0.017
AAACTACA	0.219 ± 0.021
AGGGGTCC	-0.221 ± 0.0076
AACACGTC	0.0692 ± 0.09
ACTACACA	0.306 ± 0.067
CAATGTGG	0.133 ± 0.072
AACGAGAT	-0.133 ± 0.092
GACATACA	0.162 ± 0.037
AGCCACAT	0.0887 ± 0.052
GAATCACA	-0.023 ± 0.11
AAACAAAT	0.275 ± 0.05
AAATCGCT	-0.0979 ± 0.047
CAACAGGC	-0.126 ± 0.031
CGTGTAAC	0.276 ± 0.013
CTCATAGC	-0.112 ± 0.12
AACCACAG	-0.196 ± 0.12
ACGCGCGA	0.114 ± 0.066
TCAAATCA	0.0295 ± 0.016

Sequence	PBM 8-mer E-score
AGATACAG	0.134 ± 0.061
CACATGCG	0.29 ± 0.047
ACTCGGTA	-0.0471 ± 0.064
AAAATGAA	0.138 ± 0.00081
AAGTGGAG	0.0727 ± 0.049
CATAACAA	0.251 ± 0.042
CAACCCTA	0.00074 ± 0.036
ATGTTTTG	0.24 ± 0.066
ATTTTATG	0.19 ± 0.12
AAATGTAG	0.144 ± 0.015
GCCAGATA	-0.00267 ± 0.056
TTAGCGAA	-0.0471 ± 0.069
ACTTGGCA	0.0244 ± 0.14
GCATCAAA	0.0826 ± 0.0033
AACGTGCA	0.283 ± 0.044
CAATAAAC	0.139 ± 0.04
AAAACGGC	0.251 ± 0.16
ACGGTCCA	-0.222 ± 0.021
GCGTGTAC	0.125 ± 0.015
AGAATAAG	-0.0395 ± 0.13
AGTGGAAA	0.164 ± 0.094
TGAGATCA	-0.0342 ± 0.1
